Bioassay records as filed in PubChem.
This is one part of a sample in which hits are shown more often than they occur.
14-3-3 PPI = modulators of 14-3-3 gamma protein binding, primary screen, biochemical, fluorescence polarization. 0.19% of 160,000 active. inhibition, % at 40 µM. FP, 14-3-3gamma / TMR-pS259-Raf peptide binding. 14-3-3 protein gamma (Homo sapiens), P61981. AID 422, 2006; in the data active = inhibition above about 30%
Target sequence (P61981 whole entry, looked up): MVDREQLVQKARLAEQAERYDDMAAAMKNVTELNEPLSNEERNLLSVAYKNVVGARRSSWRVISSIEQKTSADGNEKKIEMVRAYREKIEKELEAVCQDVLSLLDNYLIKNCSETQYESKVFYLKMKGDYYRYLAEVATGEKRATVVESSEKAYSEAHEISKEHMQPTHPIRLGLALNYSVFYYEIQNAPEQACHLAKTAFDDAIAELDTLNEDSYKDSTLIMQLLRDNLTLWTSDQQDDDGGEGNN
Hits are given with their value; . = inactive; + = active, no number.

SMILES	14-3-3 PPI
Cc1ccc(NC(=O)Cn2c(=O)n(-c3ccc(Cl)cc3)c(=O)c3c(C)c(C(=O)N(C)C)sc32)cc1	.
Cn1c(=O)c(NCCO)c2c3c(cccc31)C(=O)c1ccccc1-2	168
CCOC(=O)C1=C(C)NC2=C(C(=O)CC(C)(C)C2)C1c1ccccn1 (stereo not drawn)	.
COC(=O)c1c(NC(=O)Nc2cccc(OC)c2)sc2c1CCCC2	.
NC(=O)c1c(NC(=O)c2ccc(F)cc2)sc2c1CCCC2	.
Fc1ccccc1C1C=C(c2ccc(Br)s2)Nc2nc3ccccc3n21 (stereo not drawn)	.
O=C(NCc1ccccn1)c1cc(Nc2cccc(C(F)(F)F)c2)nc2ccccc12	152
COc1ccc(C(=O)Nc2nc3c(s2)CC(C)CC3)cc1 (stereo not drawn)	.
Cc1ccc2cc3cc(C(=O)N4CCN(c5cccc(C)c5C)CC4)oc3nc2c1	57
COC(=O)c1ccc(N2C(=O)C3ON(c4ccc(Cl)cc4)C(c4ccc(F)cc4)C3C2=O)cc1 (stereo not drawn)	.
COc1ccccc1NC(=O)c1cc2ccccc2c(C=Nc2ccc(OC(F)F)cc2)c1O	112
Cc1c(C(=O)NCc2ccccc2)oc2ccc(S(=O)(=O)N3CCC(C)CC3)cc12	.
N#Cc1c(/N=C/c2ccco2)sc2c1CCCCC2	.
O=C(O)c1cccc(NC2=C(N3CCCC3)C(=O)c3ccccc3C2=O)c1	.
O=C1c2ccccc2-c2onc3ccc(Nc4ccccc4)c1c23	.
Cc1ccc(C)c(N=Cc2c(C)c(Cl)c(C)c([N+](=O)[O-])c2O)c1	.
Cc1cccc(C(=O)Nc2ccc(O)cc2)c1	.
CC(=O)OCCNc1cc(N2CCN(C)CC2)c2noc3c2c1C(=O)c1ccccc1-3	.
Cc1cc(Br)ccc1NC(=O)c1n[nH]c(=O)c2ccccc12	.
O=C(CCn1c(=S)[nH]c2cc3c(cc2c1=O)OCO3)NCCc1ccc(Cl)cc1	.
COc1ccc2c(c1OC)C(=O)N(c1ccccc1Br)C2=O	.
Cc1ccc(N=Cc2ccccc2O)c(C(=O)c2ccccc2)c1	.
CCc1ccc(O)c(N=Cc2cccc(C)c2O)c1	.
CCOc1ccc([N+](=O)[O-])cc1C1Nc2ccccc2-c2nnc(SC)nc2O1 (stereo not drawn)	38
COC(=O)c1ccc(N=Cc2c(OC(=O)c3cccc([N+](=O)[O-])c3)ccc3ccccc23)cc1	.
SMILES	14-3-3 PPI
O=C(NCc1cccnc1)c1cc2nc(-c3cccs3)cc(C(F)(F)Cl)n2n1	39
CCOC(=O)C1=C(C)Nc2ncnn2C1c1ccc(OC(F)F)c(OCC)c1 (stereo not drawn)	.
NC(=O)c1c(NC(=O)c2ccc(Cl)cc2)sc2c1CCCC2	40
CCN(C(=O)CSc1nc2[nH]ncc2c(=O)n1-c1ccc(Br)cc1)c1cccc(C)c1	.
O=C(NCc1ccccn1)c1cc(S(=O)(=O)N2CCOCC2)ccc1F	114
Cc1nc2nc(CC(=O)NCc3ccccc3Cl)nn2c(C)c1Cc1cccc(Cl)c1	.
CCC(C)OC(=O)C1=C(C)NC2=C(C(=O)CC(c3ccc(OC)cc3)C2)C1c1ccc(OC)c(OC)c1 (stereo not drawn)	.
O=C(NS(=O)(=O)c1ccc2c(c1)C(=O)c1cc(S(=O)(=O)NC(=O)c3ccccc3)ccc1-2)c1ccccc1	.
CCCOc1ccc(/C(O)=C2/C(=O)C(=O)N(CCN(C)C)C2c2ccc(O)c(OC)c2)cc1 (stereo not drawn)	.
CCCc1ccc(O)c(N=Cc2cc(Br)cc(OC)c2O)c1	85
COc1cccc(NC(=O)CSc2nc3ccccc3[nH]2)c1	.
COc1cc(C=Cc2nc3cc(Cl)ccc3c(=O)n2-c2cccc([N+](=O)[O-])c2)cc(OC)c1OC	.
Cc1c(C(=O)NCc2ccccn2)oc2ccc(S(=O)(=O)N3CCOCC3)cc12	129
CCOc1cc(C2C(C(=O)OC(C)C)=C(C)NC3=C2C(=O)CC(c2ccccc2)C3)ccc1O (stereo not drawn)	.
CC1CC(=O)C(CC(=O)O)C1C[N+](=O)[O-] (stereo not drawn)	30
CCCCc1ccc(N2CC(C(=O)Nc3cccc(C(F)(F)F)c3)CC2=O)cc1 (stereo not drawn)	.
Fc1cccc(C2C=C(c3cccs3)Nc3nnnn32)c1 (stereo not drawn)	63
COc1ccc(CNC(=O)Cn2cc3c(n2)CCCCC3)cc1	.
O=C(NCc1cccnc1)c1cc(S(=O)(=O)N2CCOCC2)ccc1F	.
CCN(C(=O)CCNC(=O)Cn1cnc2ccccc2c1=O)c1cccc(C)c1	.
Cc1cccc(CCNC(=O)c2cc3cc4ccc(C)cc4nc3s2)c1	.
CCOc1ccc(-c2n[nH]c3c2C(c2ccccc2)N(c2ccc(Br)cc2)C3=O)cc1 (stereo not drawn)	134
C=CCC1C=CCC(CC=C)N1C(=O)C(F)(F)F (stereo not drawn)	.
CC1=NN(C(=O)c2ccc(Cl)cc2)C(C)(C)C1	49
O=S1(=O)CC(Cl)C(Cl)C1 (stereo not drawn)	.
COc1nccnc1NS(=O)(=O)c1ccc(NC(=O)c2ccc(C(C)=O)cc2)cc1	.
CN1C(=O)C(CC(=O)Nc2ccc(F)cc2)N(CCc2ccc(S(N)(=O)=O)cc2)C1=S (stereo not drawn)	.
O=C(CCn1c(=S)[nH]c2ccsc2c1=O)N1CCCC1	.
CN1c2c(ccc3ccccc23)C(C)(C)C12C=Cc1cc([N+](=O)[O-])ccc1O2 (stereo not drawn)	.
